In PubChem BioAssay AID1850 (Southern Research Specialized Biocontainment Screening …, 2009) one finds inhibition data, which are given here for 69 compounds.

The whole screen tested about 310,000 compounds, of which about 1,000 (0.32%) were called active. The list is a sample of the results. Potency and affinity values are given separately. Unmarked numbers belong to inactive results. No rule for the calls is given here.

A short description of the experiment: Inhibition of PhoP regulon, Salmonella typhi GFP reporter cells, confirmation, 4 h (AID 1850).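 Also: 0% = induced wells with vehicle and 100% = uninduced wells.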 Particulars: Salmonella Typhi PhoP-promoter GFP reporter, fluorescence, at 50 µM, stronger effect = higher value.
For `CCC(Oc1ccc(C)cc1)C(=O)Nc1ccc2c(c1)n(C)c(=O)n2C` (centres undefined), the inhibition (commonly the change of the read-out against control, counted positive when it falls) is -3.92%.
For `CCNC(=O)CC1SC(=Nc2cccc3ccccc23)N(C)C1=O` (centres undefined) the value was -5.94%; for `CCN(CC(=O)NC(=O)Nc1ccccc1F)Cc1ccccc1`, -3.48%.
Turning to `CCN1CCN(C(=O)CCCn2c(C)c3cnn(-c4ccccc4)c(=O)c3c2C)CC1`, the inhibition was -6.37%.
Regarding `O=C(CN(CCO)c1ccccc1)Nc1ccc(Cl)c(S(=O)(=O)N2CCOCC2)c1`, the inhibition was -1.19%.
For `Cc1ccc2[nH]c3c(NCc4ccccc4)ncnc3c2c1` the value was -1.37%.
Take `Clc1ccc2[nH]c3c(NCCN4CCOCC4)ncnc3c2c1`: the inhibition was 0.11%.
For `Clc1ccc2[nH]c3c(NCC4CCCO4)ncnc3c2c1` (centres undefined) the value was -14%; for `C=CCNc1ncnc2c1[nH]c1ccccc12`, -0.69%; for `CCCNC(=O)c1oc2ccc3c(c2c1C)C=CC(C)(C)O3`, -5.94%.
For `Cc1nc2ccccn2c1C(=O)NNC(=S)Nc1ccc(Cl)cc1` the value was 0.64%; for `COc1ccc(C[C@H]2CN3C(=NC[C@H]3Cc3ccccc3)N2CCNC(=O)c2ccc(C)c(Br)c2)cc1`, 26.2%.
Consider `Cc1ccc(C(=O)NCCN2C3=NC[C@H](Cc4ccc(O)cc4)N3C[C@H]2Cc2ccc(O)cc2)cc1Br`, for which the inhibition was 12.4%.
For `O=C(Nc1ccnn1C1CCN(C/C=C/c2ccccc2)CC1)C1CCCC1` the value was -2.03%; for `COC(=O)C1=NN(c2ccc(C)cc2)C2(S1)SC(C(C)=O)=C(C)N2c1ccccc1` (centres undefined), -16.3%.
For `COc1ccc(NCC(O)COc2ccc(C(C)(C)C)cc2)cc1` (centres undefined) the value was 10.5%; for `CC(=O)c1cccc(OCC(O)CNCCc2ccc(Cl)cc2)c1` (centres undefined), 4.73%.
For `OC(CNCc1ccc(Cl)cc1)COc1ccccc1` (centres undefined) the value was 11.1%; for `CC(C)(C)NCC(O)COc1ccc(Br)cc1` (centres undefined), -6.26%.
For the compound `COc1ccc(CCNCC(O)COc2ccc(Cl)cc2)cc1OC` (centres undefined), the inhibition was 5.92%.
For `OC(CNCCC(c1ccccc1)c1ccccc1)COc1ccccc1` (centres undefined) the value was -4.1%; for `OC(CNCc1ccccc1)COc1ccccc1` (centres undefined), 18.5%; for `Cc1cc(Cl)ccc1OCC(O)CNCCc1ccc(S(N)(=O)=O)cc1` (centres undefined), -14.1%.
`CC1=NN(C(=O)c2c(Br)cnn2C)C(O)(C(F)(F)F)C1` (centres undefined): the inhibition is 14.8%.
For `CC(C)(C)c1ccc(C(=O)NNC(=S)NC(=O)c2cccnc2)cc1` the value was 7.73%.
With `CCn1c(SCC(=O)Nc2oc(C)c3c(C)n[nH]c(=O)c23)nc2sc(C)c(C)c2c1=O`, the inhibition is -1.81%.
For `CCOc1ccc(NC(=O)C2CCCN(S(=O)(=O)c3ccc4[nH]c(=O)ccc4c3)C2)cc1` (centres undefined) the value was 4.78%; for `COc1ccc(NC2c3ccccc3C(=O)N2c2ccccn2)cc1` (centres undefined), 0.4%.
For `COc1ccc(C(C)=O)cc1CSc1nnc(Nc2ccc(C)cc2)s1` the value was 7.09%; for `Cc1nn2c(-c3cccnc3)ccnc2c1-c1ccccc1`, -4.51%.
In the case of `COc1ccc(N2C(=O)CC(C#N)=C2N)cc1`, the inhibition was 17.1%.
As for `COc1ccc(-n2nc(C)c3c(=O)c4c([nH]c32)CCCC4)cc1`, the inhibition is 7.61%.
For `Cc1cccc(NC(=O)CN2C(=O)C(C)Oc3ccccc32)n1` (centres undefined), the inhibition is -5.84%.
For `CN1C(=O)Cc2cc(S(=O)(=O)N3CCN(c4ccc(Cl)cc4)CC3)ccc21` the value was 3.82%.
For `C=CCc1c(C)nc(C)nc1N/N=C/c1ccccc1O` the value was -9.46%.
For `COc1ccc(OCCCC(=O)OC(C)C(=O)Nc2cccc(C(C)=O)c2)cc1` (centres undefined) the value was 15.1%.
On to `O=C(Cn1cc([N+](=O)[O-])ccc1=O)NCc1ccc(Cl)cc1Cl`, for which the inhibition was -7.2%.
For `CC(C)N(CCNCC(O)COc1ccc(C(C)(C)c2ccccc2)cc1)C(C)C` (centres undefined) the value was -17.3%; for `COC(=O)c1ccc(CNCC(O)COc2ccc(-c3ccccc3)cc2)cc1` (centres undefined), 10.8%.
For `COc1ccc(OC)c(-n2nnnc2SCC(=O)NCc2ccc3c(c2)OCO3)c1` the value was 0.94%; for `COc1ccc2[nH]c3c(Cl)ncnc3c2c1`, 1.3%.
For `COc1ccc2[nH]c3c(=S)nc[nH]c3c2c1` the value was 3.32%; for `c1ccc2c(c1)[nH]c1ccncc12`, -9.87%; for `c1ccc2c(c1)[nH]c1cnccc12`, 7.53%.
For `COc1cc(NC(=O)CSc2nnc(-c3ccncc3)n2C2CCCCC2)ccc1NC(=O)c1ccco1`, the inhibition is -17.8%.
As for `Cc1cc(C)c(S(=O)(=O)N2CCC(C(N)=O)CC2)cc1C`, the inhibition is 16.3%.
In the case of `COc1ccc(-c2sc(Nc3ccc(F)c(F)c3F)nc2CCC(=O)NN)cc1`, the inhibition was 4.23%.
For `CS(=O)(=O)N1N=C(c2ccco2)CC1c1ccccc1` (centres undefined) the value was -3.63%.
For `NC(=O)C1CCN(C(=O)/C=C/c2cc(Br)ccc2F)CC1` the value was -0.48%; for `CCOC(=O)CNC(=S)NN(C)C`, 10.8%.
In the case of `CC(C)(C)OC(=O)N[C@@H](Cc1ccccc1)C(=O)N1CCC(C(=O)N[C@@H](CCC(N)=O)C(=O)O)CC1`, the inhibition is -2.12%.
For `CCOc1ccc(CCNC(=O)c2cc(=O)[nH]c3ccc(S(=O)(=O)N(CC)CC)cc23)cc1OCC` the value was -9.13%; for `O=C1C=C(O)c2cccc3cccc1c23`, -13.1%.
For `O=C1C(=O)c2cccc3cccc1c23` the value was -2.11%.
For `CCOc1cc(N2CCOCC2)c(OCC)cc1NC(=O)CC12CC3CC(CC(C3)C1)C2` the value was -0.45%; for `COc1ccccc1Nc1nc(Cl)nc(NC(C)(C)C)n1`, -9.98%; for `Clc1ccc(-c2nc(Cc3ccccc3)no2)cc1`, 11.6%.
For the compound `OCCNCc1cc(Br)ccc1OCc1ccccc1`, the inhibition is -2.3%.
For `OCCNCc1cc(Br)ccc1OCc1ccc(F)cc1` the value was 10.4%; for `CCSP1(=S)N=C(N2CCOCC2)C(C#N)=C2CCCN21` (centres undefined), -5.06%.
`Cc1cccc(NCC(=O)N/N=C\c2cccn2C)c1`: the inhibition is -0.18%.
For `COc1ccc(C(=O)NNC(=S)NC(=O)/C=C/c2cccs2)cc1` the value was 12%.
For `O=C(NC(=S)Nc1ccc(NC(=O)c2cccs2)cc1)c1ccco1` the value was -1.46%; for `O=C(NNC(=O)c1cccs1)c1ccco1`, 0.32%.
For `O=C(NNC(=O)c1ccccc1O)c1ccco1` the value was 14.9%; for `O=C(NC(=S)NNC(=O)c1ccccc1O)c1cccs1`, 7.92%.
Turning to `O=C(NNC(=O)c1cccs1)c1ccc(Br)o1`, the inhibition is -19.9%.
For `O=C(NC(=S)NNC(=O)c1cc2ccccc2cc1O)c1ccco1` the value was -70.1%; for `O=C(Nc1ccc(NC(=O)c2cccs2)cc1)c1ccc(Br)o1`, 3.54%.
